# Experimental data: PubChem BioAssay AID687014 (The Scripps Research Institute Molecular Screening Center, 2013)
# About 6,800 (1.8%) of roughly 370,000 compounds were called active. For the sample, actives were picked, then their nearest neighbours and some compounds at random. A number with no mark means an inactive call.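 Rule for the calls: active = activation above a cutoff set at the mean of all screened compounds plus 3 SD (cut at about 10% in these data); inactive = the rest.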
# Tested on: Nuclear hormone receptor DAF-12 (Heterodera glycines), GAL4 fusion
# Assay: hgDAF-12 GAL4 fusion reporter activation – cell-based, luminescence, HEK293, UAS-luciferase, primary screen (AID 687014);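 note: 0% = DMSO wells and 100% = sodium butyrate wells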
# Details: HEK293 GAL4-hgDAF12 UAS-luciferase reporter, agonist luminescence; at 6.8 µM; active compounds read high; normalized to butyrate control
row,Structure (SMILES),activation
1,Cc1ccc(-c2noc(-c3ccccc3C(=O)NCC3CCCO3)n2)cc1 (stereo not drawn),3.26%
2,Cc1ccc2nc(-c3ccc(NC(=O)CN(C)S(=O)(=O)c4ccccc4)cc3)sc2c1,11.4% (active)
3,CCCC(=O)NC(=S)Nc1ccc(CN2CCOCC2)cc1,0%
4,COc1cccc(-c2nnc(SCCOc3ccc4c(C)cc(=O)oc4c3)o2)c1,-0.66%
5,COC(=O)[C@]12C[C@H](CC(=O)NCCCN3CCCC3=O)C(=O)N(CCc3ccc(OC)c(OC)c3)C1=C[C@H](COCc1ccccc1)O[C@@H]2C,4.36%
6,Clc1cccc(Cc2c(-c3cccc(Cl)c3)nc3ccc(Cl)cn23)c1,6.04%
7,N=c1c2c3c(sc2nc2n1CCCCC2)CCCC3,2.26%
8,Cn1c(CC2Sc3ccccc3NC2=O)nnc1SCC(=O)c1ccc(Cl)cc1 (stereo not drawn),2.7%
9,C=CCn1c(SCC(N)=O)nnc1-c1ccccc1OC,-1.84%
10,COc1ccc(C2Nc3ccccc3C(=O)N2Cc2cccs2)cc1COc1c(C)cccc1C (stereo not drawn),1.89%
11,CCCN1C(=O)c2[nH]nc(-c3ccccc3)c2C1c1ccccc1 (stereo not drawn),-0.37%
12,CC(/C=N/NC(=O)c1cc(-c2ccc3ccccc3c2)n[nH]1)=C\c1ccco1,20.6% (active)
13,CCCOc1ccc(Oc2c(Cl)cnn(Cc3cccc4ccccc34)c2=O)cc1,-0.9%
14,Cc1cc(=O)[nH]c(SCC(=O)Nc2ccc(F)cc2F)n1,2.35%
15,C=CCN1C(C(=O)OC)CN(Cc2cn(Cc3ccccc3)nn2)CCS1(=O)=O (stereo not drawn),0.93%
16,Cc1csc(NC(=O)Nc2ccccc2[N+](=O)[O-])n1,25.4% (active)
17,Cc1cccc(NC(=O)c2ccc3ccccc3n2)n1,14.8% (active)
18,COc1cc(NC(=O)CN(C)S(=O)(=O)c2ccc3nc(C)sc3c2)cc(OC)c1,-1.83%
19,CCC(C(=O)Nc1c(C)cccc1C)n1c(-c2cc(C)cs2)nc2ccccc21 (stereo not drawn),2.55%
20,CN1[C@H](Cc2ccccc2)COc2cccc(N3CCSCC3)c2S1(=O)=O,4.83%
21,Cc1ccccc1CN1CCCCC(NC(=O)Nc2ccccc2F)C1=O (stereo not drawn),-3.67%
22,O=C(CN(C(=O)c1csnn1)c1cccc(Cl)c1)NC1CCCC1,-1.27%
23,CCS(=O)(=O)c1ccc2oc(SCC(=O)N3c4ccccc4CC3C)nc2c1 (stereo not drawn),-2.27%
24,O=S(=O)(Nc1ccccc1Cl)c1cccc2nsnc12,-1.42%

row,Structure (SMILES),activation
1,CCOC(=O)N1CCN(Cc2oc(CO)cc(=O)c2O)CC1,1.66%
2,O=C(NCCOc1ccccc1)c1ccccc1F,15% (active)
3,Cc1ccc(-n2cc3ccc([N+](=O)[O-])cc3n2)cc1,17.1% (active)
4,O=C(Nc1cccc(O)c1)c1ccc(C(=O)c2ccccc2)o1,15.9% (active)
5,Cc1cc(Cl)ccc1OCc1nc(-c2ccncc2)no1,14% (active)
6,COc1ccc(C2=CN(Cc3ccccc3)C(c3ccc(OC)cc3)CC2=O)cc1 (stereo not drawn),1.21%
7,Cc1cccc(OCC(=O)Nc2ccccc2F)c1,11.4% (active)
8,O=C(Nc1ccc(F)cc1)C(CCc1ccccc1)N1CCN(CC(=O)N2CCCC2)CC1 (stereo not drawn),-2.94%
9,Cc1ccc(N)cc1CN1CCN(c2ncc(Cc3ccccc3)cn2)CC1,0.77%
10,Cc1ccc(-n2c(C)cc(C(=O)CSc3nnc4ccccn34)c2C)cc1,11.6% (active)
11,CCOc1ccc(-n2c(SCC(=O)Nc3cc(C)c(NC(=O)c4ccccc4)cc3OC)nnc2-c2cccc(Cl)c2)cc1,-2.83%
12,Cc1ccc(S(=O)(=O)N(NC2=NS(=O)(=O)c3ccccc32)C(=O)c2ccccc2)cc1,0.43%
13,O=C(Nc1nnc(-c2ccc(Cl)cc2)o1)c1ccccc1Br,3.84%
14,O=C(NCCc1ccc(F)cc1)c1ccc2nccnc2c1,15.2% (active)
15,Cc1cnc(NC(=O)Cn2cnc3c2c(=O)n(C)c(=O)n3C)s1,-0.21%
16,Nc1ccn([C@@H]2O[C@H](C(=O)N[C@H]3CCCCNC3=O)[C@@H](O)[C@H]2O)c(=O)n1,0.25%
17,Fc1cc(F)c2nc(N3CCOCC3)sc2c1,11.6% (active)
18,Cc1ccc(/C=N/NC(=O)c2sccc2OCc2ccc(F)cc2)cc1,3.63%
19,Cc1ccc(OCCCC(=O)Nc2ccc3c(c2)OCCO3)cc1,-2.83%
20,CN(C(=O)CSc1nc(C2CC2)nc2ccccc12)c1nc(-c2ccccc2)cs1,0.14%
21,O=C(CSc1nc2ccccc2nc1N1CCCCC1)N1CCN(S(=O)(=O)c2cccc([N+](=O)[O-])c2)CC1,0.48%
22,O=S(=O)(c1ccc(Br)cc1)c1nc(-c2ccccc2)oc1N1CCOCC1,-0.08%
23,O=S1(=O)c2ccc(Br)cc2OC[C@H](Cc2ccccc2)N1Cc1cn(Cc2ccccc2)nn1,-1.13%
24,CN(C(=O)CSc1nnc(Nc2ccccc2)s1)C1CCS(=O)(=O)C1 (stereo not drawn),1.71%

row,Structure (SMILES),activation
1,Cc1cc2nc(-c3ccc(NC(=O)c4cccnc4)cc3)oc2cc1C,10.8% (active)
2,O=C(COC(=O)c1ccc(O)cc1O)NNC(=O)c1cccs1,0.57%
3,COc1ccccc1NC(=O)C(C)OC(=O)c1ccc(-n2cnnn2)cc1 (stereo not drawn),-3.02%
4,CN1CCN(/N=C/c2ccc(-c3ccc([N+](=O)[O-])cc3)o2)CC1,10.5% (active)
5,COc1cccc(C(O)c2nc(-c3ccc(C)c(C)c3)cs2)c1 (stereo not drawn),-0.02%
6,COc1ccc2nc(-c3ccccn3)ccc2c1,14.8% (active)
7,CCOc1cc(/C=N/O)ccc1OCc1ccccc1F,1.1%
8,O=C(COc1ccc(S(=O)(=O)N2CCCC2)cc1[N+](=O)[O-])N1CCCCC1,-0.16%
9,COC(=O)CC1CCc2cc(C)cc(C(CC(C)C)NC(=O)[C@H](CC(C)C)NC(=O)OCc3ccccc3)c2O1 (stereo partly drawn),-1.05%
10,Cc1ccn(CC(=O)N2N=C(C(F)F)CC2(O)C(F)F)n1 (stereo not drawn),1.75%
11,CC(CCN1CCC(C(O)(c2ccccc2)c2ccccc2)CC1)Oc1ccc(C(F)(F)F)cc1 (stereo not drawn),0.45%
12,COC(=O)[C@]12C[C@H](CC(=O)NCCc3ccccc3OC)C(=O)N(Cc3ccccc3)C1=C[C@H](C(C)C)O[C@@H]2C1CC1,-1.92%
13,Cc1ccc(-n2c(SCC(=O)Nc3cccc4ccccc34)nnc2-c2ccco2)cc1,-1.7%
14,COc1ccc(C(=O)NCCSc2ccccc2C)cc1,12.8% (active)
15,COc1ccc(CCc2nc(-c3cccs3)no2)cc1,11.6% (active)
16,N#CC1=C(N)N(c2ccc(F)cc2)C(=O)C1,-1.83%
17,CC(C)c1ccc(/C=C2\NC(=O)NC2=O)cc1,1.14%
18,C/C(=N/NC(=S)Nc1ccccc1)c1ccc2c(c1)OCO2,10.2%
19,CCCC[C@H]1C2CC(OC(=O)NCc3ccccc3)C(C2)[C@H]2CCCCN21 (stereo partly drawn),-3.36%
20,Cc1ccc(C(=O)Nc2ccc(C)c(S(=O)(=O)N(C)C)c2)s1,17.3% (active)
21,COC(=O)C1=C(C)N(Cc2ccc(F)cc2)C(=S)NC1c1cccc(Cl)c1 (stereo not drawn),-2.2%
22,Cc1ccc(C2NC(C(=O)O)CS2)cc1 (stereo not drawn),-0.05%
23,Cc1cc(C)nc(NC(=O)/C=C/c2ccc(Cl)cc2)n1,-0.13%
24,CS(=O)(=O)N1CCc2cc(C(=O)Nc3ccccc3)ccc21,2.16%

row,Structure (SMILES),activation
1,COc1ccccc1Oc1ccc(N/C=C2/CCCC2=O)cc1,2.59%
2,CCOC(=O)[C@H]1CCC[C@@H](NS(=O)(=O)c2ccc(NC(C)=O)cc2)C1,1.29%
3,COc1ccccc1/C=N/N1CCN(Cc2ccccc2Cl)CC1,3.82%
4,CN(C)S(=O)(=O)c1ccc2oc(SCC(=O)Nc3ccccc3F)nc2c1,15.5% (active)
5,Cc1ccc(CN2CCCCC(NC(=O)C3CCCCC3)C2=O)cc1 (stereo not drawn),-1.5%
6,CCC(=O)NC(=Nc1nc2ccccc2s1)NC(=O)CC,12.5% (active)
7,O=C(NC(=S)Nc1cccc2c(O)cccc12)c1cccc(Br)c1,0.96%
8,Nn1c(SCC(=O)Nc2ccc(S(N)(=O)=O)cc2)nnc1-c1n[nH]c2c1CCC2,0.61%
9,CC(C)C(=O)Nc1cccc(NC(=O)c2ccc([N+](=O)[O-])cc2Cl)c1,-0.06%
10,O=C(NCc1cccc(CNC(=O)Nc2cccc(O)c2)c1)Nc1cccc(O)c1,-0.42%
11,Cc1ccc(C(=O)N(Cc2ccccn2)CC2CCCO2)cc1 (stereo not drawn),-3.33%
12,COc1ccc(N2CCN(CCNS(=O)(=O)c3ccc(Cl)s3)CC2)cc1,2.51%
13,O=C(NCCC1=CCCCC1)C1CCN(S(=O)(=O)c2ccc(Cl)s2)CC1,-1.78%
14,CC(C)N1CCCCC(NC(=O)c2ccc3ccccc3c2)C1=O (stereo not drawn),-0.24%
15,CN(C)S(=O)(=O)c1cccc(C(=O)N/N=C\c2ccco2)c1,3.58%
16,CCN(c1cccc(C)c1)S(=O)(=O)c1ccc(-c2coc(C)n2)cc1,-2.39%
17,Oc1cccc2ccc(/C=C/c3ccc(Br)s3)nc12,20.9% (active)
18,COc1ccc(CN2C/C(=C/c3ccccc3)N3C(=O)C[C@@H](c4ccccc4)N=C23)c(OC)c1,1.14%
19,CC(=O)OCCN1CCCC12CCC(c1ccccc1)CC2 (stereo not drawn),-0.9%
20,COC(=O)C1CN(CCc2ccccc2)CCS(=O)(=O)N1Cc1cccc(Cl)c1 (stereo not drawn),-0.51%
21,O=C(NCc1ccccc1)[C@H]1CCCN1C(=O)[C@@H]1CCCN1C(=O)c1ccc(Cl)cc1Cl,5.91%
